Inhibition data for 17 molecules are collected here from PubChem BioAssay.

Molecules are shown by their SMILES. A number with no mark means an inactive call. How the calls were made is not given here.

Sequence of Pantothenate synthetase (Mycobacterium tuberculosis (strain ATCC 25618 / H37Rv)) (P9WIL5 whole entry, looked up): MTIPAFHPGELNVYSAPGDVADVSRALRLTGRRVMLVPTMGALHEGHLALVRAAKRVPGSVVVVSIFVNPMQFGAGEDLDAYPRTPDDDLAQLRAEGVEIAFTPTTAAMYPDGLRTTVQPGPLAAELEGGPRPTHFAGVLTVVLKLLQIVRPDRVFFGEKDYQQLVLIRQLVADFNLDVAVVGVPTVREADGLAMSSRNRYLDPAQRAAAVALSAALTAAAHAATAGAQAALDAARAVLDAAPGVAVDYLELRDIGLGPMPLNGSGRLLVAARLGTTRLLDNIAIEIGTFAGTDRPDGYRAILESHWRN

The test concerns the target Pantothenate synthetase (Mycobacterium tuberculosis (strain ATCC 25618 / H37Rv)) (UniProt P9WIL5). Kind of test: Coupled enzyme confirmation of inhibitors against recombinant Mtb PanC (AID 375).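 Further: 0% = full reaction with vehicle and 100% = no enzyme background.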 The following applies: coupled enzyme assay; at 10 µM, hits give high values.
As for `Cn1c2ccccc2c2c(C(=O)NCCCN3CCCC3=O)cn(C3CCCCC3)c(=O)c21`, the inhibition (as a rule, the share of the control response that was lost under treatment) was 8%.

For the molecule `Cc1ccc(-c2ccc(=O)n(CCC(=O)NCc3ccccn3)n2)cc1`, the inhibition was 4%.

For the molecule `OC(COc1ccccc1)CN1C2=NCCCN2c2ccccc21` (configuration not stated), the inhibition is 1%.

Regarding `C(=C\c1ccccc1)/CN1CCN(Cc2ccc3c(c2)OCCO3)CC1`, the inhibition is 1%.

Consider `COCCn1c(SCC(=O)N(C(C)C)C(C)C)nnc1-c1cc2ccccc2cc1O`, for which the inhibition was 0%.

For the molecule `CC(=O)C1=C(C)OC(N)=C(C#N)C1c1ccncc1` (configuration not stated), the inhibition was 0%.

For `Cc1cc(C(=O)NCCCN2CCOCC2)n(-c2ccccc2)n1`, the inhibition is 0%.

In the case of `CCOc1ccccc1C1N(c2ccc(F)cc2)C(=O)C2CCCN21` (configuration not stated), the inhibition was 2%.

On to `COC(=O)c1cc(S(=O)(=O)N2CCC(C)CC2)ccc1F`, for which the inhibition is 6%.

For `O=C(NC1CCCCC1)N(Cc1ccc(F)cc1)Cc1nc2ccccc2c(=O)[nH]1`, the inhibition was 9%.

For the molecule `C=CCSc1nc2sc(C)c(C)c2c(=O)[nH]1`, the inhibition is 10%.

On to `COCCNC(=O)C(c1ccc(C)o1)N(C(=O)c1snc(C(N)=O)c1N)c1ccc(C)cc1` (configuration not stated), for which the inhibition was 4%.

`CC(=O)Nc1cccc(Oc2nc(C)cc(C)c2C#N)c1`: the inhibition was 1%.

With `O=C(NCc1cccnc1)c1ccc2c(c1)OCO2`, the inhibition was 0%.

As to `Cc1nc(C)c2c(c1C(F)(F)F)-c1ccccc1C2(F)F`, the inhibition is 0%.

As to `Cc1cc2n(n1)C(c1ccccc1)Nc1ccccc1-2` (configuration not stated), the inhibition is 7%.

`c1cncc(C2Nc3ccccc3-c3nc4ccccc4n32)c1` (configuration not stated): the inhibition is 7%.
